High-throughput results deposited in PubChem BioAssay by several laboratories.
PostGolgi yeast – growth inhibition of a yeast mutant, post-Golgi transport screen; post-Golgi transport phenotypic cell assay; inhibition, % at 10 µM; hit rate 0.9% among 98,000; AID 739;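 note: yeast cells grown in 1536-well plates; yeast grown about 18 h at 30C before absorbance read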
PostGolgi ctrl – inhibits growth of the yeast control strain | hit rate 5% among 98,000 | efflux-deficient yeast background strain, growth absorbance A615, 16 h | AID 738 | inhibition, % at 10 µM
CYP2C19 activ – activators of human cytochrome P450 2C19. activation factor at 5 µM. recombinant CYP2C19, luciferin-H EGE luminescence; hits give high values; 0 = fully inhibited enzyme, 1 = untreated enzyme. 96,000 tested, under 10 active. AID 1025;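 active = activation factor of at least 2 at 5 µM in the primary screen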;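 note: 0 = wells with 2.5 mM tranylcypromine and 1 = vehicle-only wells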
CYP2C9 act – CYP2C9 (human) activation; recombinant CYP2C9, luciferin-H conversion, luminescence; hits give high values; factor 1 = untreated enzyme, 0 = blocked; activation factor at 5 µM; hit rate 1.4% among 96,000; AID 1024;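 active = activation factor of 2 or more for CYP2C9 at a 5 µM dose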;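 note: 0 = sulfaphenazole-blocked wells and 1 = vehicle-only wells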
Target sequence (P11712 whole entry, looked up): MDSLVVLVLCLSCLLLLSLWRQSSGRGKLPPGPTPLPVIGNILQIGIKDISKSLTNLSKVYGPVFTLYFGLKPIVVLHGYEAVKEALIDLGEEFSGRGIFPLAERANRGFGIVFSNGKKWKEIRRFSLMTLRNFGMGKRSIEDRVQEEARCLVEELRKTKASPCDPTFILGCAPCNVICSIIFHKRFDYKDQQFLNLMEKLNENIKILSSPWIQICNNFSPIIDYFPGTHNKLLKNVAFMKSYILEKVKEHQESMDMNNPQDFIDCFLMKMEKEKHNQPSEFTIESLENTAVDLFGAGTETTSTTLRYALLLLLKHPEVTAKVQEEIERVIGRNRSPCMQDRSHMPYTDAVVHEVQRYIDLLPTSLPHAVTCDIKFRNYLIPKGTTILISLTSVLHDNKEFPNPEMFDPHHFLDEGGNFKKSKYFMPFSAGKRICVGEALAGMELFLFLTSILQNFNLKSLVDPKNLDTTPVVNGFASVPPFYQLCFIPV
CYP2C9 inh – blocks human cytochrome P450 2C9; AID 777; P11712; hit rate 20% among 96,000; inhibition, % at 5 µM; CYP2C9 Supersomes, luciferin-H conversion, luminescence;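 active = blocking of liver enzyme CYP2C9 beyond about 50% at 5 µM, limit read from the data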
CYP2C19 inh – blocks human cytochrome P450 2C19. P33261. CYP2C19 Supersomes, luciferin-H EGE luminescence, 30 min. inhibition, % at 5 µM. hit rate 21% among 96,000. AID 778;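 active = CYP2C19 inhibition above a set limit at 5 µM in the primary screen, cut at about 50% in these data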;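 note: plate controls were negative control wells for no effect and 2.5 mM tranylcypromine positive control for full effect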
* hit, by the source's call; . = no result shown. A selection: hits, their analogues and other compounds. The true share with any hit is near 32%. Cut-off read from the data, not from the text of the source, unless noted: active = inhibition above about 30%; inactive = the rest.

SMILES	PostGolgi yeast	PostGolgi ctrl	CYP2C19 activ	CYP2C9 act	CYP2C9 inh	CYP2C19 inh
Cc1nnc2c3ccccc3c(-c3cccc4ccccc34)nn12	1.6	1.3	0.4	0.9	7.8	60.8*
COCCOC(=O)C1=C(N)Oc2c(oc(CO)cc2=O)C1c1c(F)cccc1Cl (stereo not drawn)	5.2	-7.6	0.8	1.2	-16.7	16.4
Cn1c(SCCCC(=O)c2ccccc2)nnc1-c1ccncc1	-1.9	-4.2	0.3	0.5	54.0*	67.9*
Cn1c(NCc2ccccc2)nc2c1c(=O)n(Cc1ccccc1)c(=O)n2C	-1.9	16.3	0.6	0.7	33.3	40.7
CCOC(=O)c1cccc(NC(=O)CSc2nnc(COc3ccccc3)n2CC)c1	-19.0	17.0	0.4	0.4	62.6*	57.8*
O=C(CCS(=O)(=O)Cc1ccc(Cl)cc1)NCCCN1CCOCC1	-0.6	-5.6	0.5	1	-3.0	45.1
CCOC(=O)c1c(C)[nH]c(C(=O)COC(=O)c2ccc(F)c(S(=O)(=O)N3CCOCC3)c2)c1C	-3.1	-1.6	1.1	0.8	20.5	-7.4
O=C(NCc1ccco1)C1(c2ccc(Br)cc2)CCCC1	-0.2	9.2	0.7	0.3	70.0*	30.8
COCCOc1cnn(-c2cc(Oc3ccc(C)cc3)ncn2)c(=O)c1Cl	4.6	4.7	0.8	0.7	28.5	22.9
CC(=O)N1CCc2cc3nc(C)cc(C)c3cc21	13.3	5.0	1	0.9	6.7	3.7
COc1ccccc1N1CCN(C(=O)CN(Cc2ccccc2)S(C)(=O)=O)CC1	34.9*	10.6	0.8	0.6	37.5	23.6
O=C(Cn1cnc2c(cnn2-c2ccc(Cl)cc2)c1=O)NCCc1ccccc1	-9.3	-3.4	0.6	0.8	19.9	40.8
COc1ccc(-c2cc3ccccc3n2CC(O)CN2CCN(CCO)CC2)cc1 (stereo not drawn)	0.5	5.9	0.9	0.9	10.2	11.8
CC(=O)N1CCN(CC(=O)Nc2c(Cl)cc(Cl)cc2Cl)CC1	4.0	8.9	0.9	0.8	17.4	9.1
COc1ccccc1C(=O)NC(C)C(c1cccs1)N1CCOCC1 (stereo not drawn)	-5.3	3.4	0.5	0.8	24.4	50.7*
CCn1c(C2CC(=O)N(c3cc(C)cc(C)c3)C2)nc2ccccc21 (stereo not drawn)	-3.4	3.5	1	1.5	-47.4	0.7
COC(=O)CSc1nnc(-c2ccoc2C)n1-c1ccc(OC)cc1	5.5	4.2	0.6	0.9	7.6	39.4
Cc1cc(N2C(=O)C3C4c5ccccc5C(c5ccccc54)C3C2=O)no1 (stereo not drawn)	-0.3	5.8	0.2	0.4	59.2*	80.0*
Cc1cccc(Cn2cnc3c(NS(C)(=O)=O)c(C)c(C)cc32)c1	-7.5	8.8	0.6	0.8	20.4	42.3
O=C(CC(SCCO)c1ccc2c(c1)OCO2)c1cccs1 (stereo not drawn)	-7.1	14.6	0	0.1	94.9*	100.1*
CCOC(=O)c1ccc(NC(=O)C2=C(C)Nc3nc(CCCO)nn3C2c2cccc(C)c2)cc1 (stereo not drawn)	0.5	0.1	0.8	0.8	16.9	15.3
COc1ccc(C(C)=O)c2c(O)cccc12	2.6	-3.5	0.1	0.6	39.4	87.4*
O=C(CSc1nnc(-c2cccs2)o1)c1cccs1	5.5	5.8	0.6	0.9	10.6	42.0
O=S(=O)(c1ccc2nc(Cc3cccc(C(F)(F)F)c3)[nH]c2c1)N1CCOCC1	-1.0	2.7	0.3	0.1	86.4*	67.0*
CSc1nc(N)nc(SCC(=O)c2ccc(C)cc2)c1C#N	-20.1	5.0	1	0.5	53.9*	-2.9
SMILES	PostGolgi yeast	PostGolgi ctrl	CYP2C19 activ	CYP2C9 act	CYP2C9 inh	CYP2C19 inh
CCN(CC(=O)Nc1cccc(OC)c1)C(=O)C1CCN(C(=O)Nc2ccccc2)CC1	-5.5	5.8	0.9	1	3.2	7.8
CCOC(=O)c1ccccc1NC1CC(=O)N(c2ccccc2C)C1=O (stereo not drawn)	11.5	3.2	0.2	0.2	75.8*	80.5*
O=C(Cn1cnc2ccccc21)N/N=C/c1ccccn1	2.1	22.6	1	0.7	28.8	3.1
CCN(C(=O)Cn1c(=O)n(Cc2ccccc2)c(=O)c2ccccc21)c1cccc(C)c1	-7.3	14.0	1	0.1	85.6*	4.7
Cc1cc(C)n(-c2nc(-n3nc(C)cc3C)c3c4c(sc3n2)COC(C)(C)C4)n1	0.1	14.4	0.3	0.6	38.3	72.4*
O=C(c1cccn2c(=O)c3cc(Cl)ccc3nc12)N1CCN(Cc2ccc3c(c2)OCO3)CC1	24.9	14.2	0.1	0	97.1*	87.6*
C=CCn1c(COc2ccc(CC)cc2)nnc1SC/C(O)=C(\C#N)c1nc2ccccc2[nH]1	0.1	-3.1	0.9	0.6	41.7	12.2
O=C(Cn1cnc2ccccc2c1=O)c1c[nH]c2ccccc12	-5.6	0.8	0.5	0.7	30.8	53.4*
